Reference: the supplement of paper PMC11219838
Values without a mark were called inactive.

Key:
[1] = tested on: Caenorhabditis elegans dauer (daf-2(e1370)); assay: proportion of mobile C. elegans dauer larvae relative to DMSO control (fraction of DMSO control); higher = more viable, less nematicidal, active = 0.63 or less; extreme values may be limits of the assay; settings: 60 µM; 5 days; temperature: 20 °C
Outline: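 Synchronized C. elegans larvae were kept for 48 h at 25 °C on MYOB plates seeded with E. coli OP50 to induce dauer formation, and roughly 20 dauers were transferred into each well of a 96-well plate containing liquid NGM. Compound was pinned in to a final concentration of 60 µM with 0.6% v/v DMSO, and the sealed plates were shaken at 200 rpm for 5 days at 20 °C. The fraction of mobile worms was scored under a dissection microscope against DMSO-only wells and averaged across two biological replicates.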

Ditylenchus dipsaci = assay: proportion of mobile D. dipsaci (mixed stage) relative to DMSO control (fraction of DMSO control); higher = more viable, less nematicidal, active = 0.86 or less; extreme values may be limits of the assay; settings: 60 µM; 5 days; temperature: 20 °C
Outline: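 Ditylenchus dipsaci nematodes were cultured on pea plants in Gamborg B-5 agar, then extracted into water through a filter funnel, and roughly 20 worms in distilled water were placed in each well of a 96-well plate. Compound was pinned in to a final concentration of 60 µM (0.6% v/v DMSO), and the sealed plates were shaken at 200 rpm for 5 days at 20 °C. Mobile worms were counted under the microscope after 2 µL of 1 M NaOH was added. Mobility is given relative to DMSO controls as the mean of two biological replicates.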

Compound	proportion of mobile C. elegans dauer larvae [1]	proportion of mobile D. dipsaci (Ditylenchus dipsaci)
Cc1ccc(SC(C)c2nc(-c3ccncc3)no2)cc1 (stereo not given)	0.8	1
COc1cccc(-c2nc(-c3ccc(Cl)cc3)no2)c1	–	1
O=C(Nc1cccc(-c2noc(COc3ccccc3)n2)c1)c1cccs1	1	1
Cc1cnc(NC(=O)CSc2nnc(-c3cccc(Cl)c3)o2)s1	1	0.9
COc1ccccc1-c1noc(-c2ccccc2C)n1	–	1
COc1cccc(-c2nnc(SCC(=O)NC3CCCCC3)o2)c1	1	1
Cc1ccc(-c2noc(-c3ccc(-n4nncc4C)cc3)n2)cc1	1	1
Clc1cc(Br)ccc1OCc1nc(-c2ccccn2)no1	–	1
COc1cccc(-c2nnc(SCC(=O)Nc3ccccc3)o2)c1	1	1
COc1ccc(-c2noc(-c3ccccc3Br)n2)cc1	1	1
O=C(CSc1nnc(-c2cccc(Br)c2)o1)N1CCCCC1	–	1
COc1ccc(C)cc1NC(=O)CSc1nnc(-c2ccc(Br)cc2)o1	1	1
CCCC(=O)Nc1ccccc1-c1nc(-c2ccccn2)no1	–	1
COc1ccc(-c2noc(COc3ccc(Br)cc3)n2)cc1	1	1
O=C(CSc1nnc(-c2ccccc2)o1)Nc1cc(C(F)(F)F)ccc1Cl	1	1
Cc1ccc(-c2nc(-c3ccccc3)no2)cc1Cl	1	1
COc1ccc(Cl)cc1-c1noc(COc2ccc(Cl)cc2)n1	–	1
COc1ccc(-c2nnc(SCC(=O)Nc3cc(Cl)ccc3C)o2)cc1	1	1
CCCC(=O)Nc1ccccc1-c1nc(-c2cccnc2)no1	–	1
Cc1ccc(-c2noc(-c3ccccc3C(=O)N3CCC(C)CC3)n2)cc1	1	1

Compound	proportion of mobile C. elegans dauer larvae [1]	proportion of mobile D. dipsaci (Ditylenchus dipsaci)
COc1ccccc1NC(=O)CSc1nnc(-c2ccccc2)o1	–	1
Cc1ccc(CSc2nnc(-c3ccco3)o2)c(C)c1	1	1
Ic1ccc(CSc2nnc(-c3ccccc3)o2)cc1	–	1
COc1ccc(Cl)cc1-c1noc(-c2ccccc2)n1	–	1
COc1cccc(-c2nnc(SCc3ccccc3)o2)c1	–	1
COc1ccccc1-c1nc(-c2ccccc2)no1	1	1
CCOC(=O)c1c(NC(=O)CSc2nnc(-c3ccc(Cl)cc3)o2)sc(C)c1C	–	1
CCCCCOC(=O)CSc1nnc(-c2ccc(Cl)cc2Cl)o1	1	1
COc1ccc(Cl)cc1-c1noc(-c2cccc(C)c2)n1	1	1
Cc1ccc(-c2nnc(SCc3ccccc3C#N)o2)cc1	–	1
O=C(CSc1nnc(-c2cccc(Cl)c2)o1)NC1CCCCC1	1	1
Cc1ccc(-c2nc(-c3cccnc3)no2)c(C)c1	0.0769 (active)	1
Clc1ccc(-c2noc(COc3ccc4c(c3)OCO4)n2)cc1	–	1
CSc1ccccc1-c1nc(-c2cccnc2)no1	0.684	1
Brc1ccccc1-c1nc(-c2ccccn2)no1	–	1
COc1ccccc1OCc1nc(-c2cccc(Br)c2)no1	–	1
COc1ccc(Cl)cc1-c1noc(COc2ccccc2C)n1	–	1
Clc1ccc(-c2nc(-c3cccnc3)no2)c(Cl)c1	–	1
COc1cccc(-c2noc(CSc3ccc(Cl)cc3)n2)c1	1	1
